Rows were chosen to be rich in hits. Some 6.2% of all compounds tested hit in one or more screens of this group.
Lassa entry inh: qHTS for Inhibitors of binding or entry into cells for Lassa Virus; Lassa virus pseudotype entry inhibition, cell reporter; Potency, µM (series often up to 37.9 µM), without a hit: at the highest dose activity change, negative = inhibition, usual class: inhibitors; hit rate 1.2% among 300,000; AID 540256, 2011; calls by dose curve; tested in HEK293 cells; note: potency is the fitted concentration of half-maximal effect; nearly all actives have a fitted effect of over 50% in size
HCMV antiviral: qHTS Assay for inhibitors of the human cytomegalovirus (HCMV); hit rate 4.5% among 410,000; HFF cells, HCMV-luciferase reporter, 72 h; active compounds read low; activity change, negative = inhibition, % at 57.5 µM; in the data active = activity change below about -60%; inconclusive = no clear call, values can overlap the other calls; inactive = above about -39%
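Cell-based, HFFs, 1000 cells/well, 16 h 37C; cpds in DMSO + HCMV-luc, MOI 1 PFU/cell; 72 h 37C; OneGlo luminescence after 5 min RT; norm. to buffer vs Salinomycin 10uM.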
FMDV inh: High Throughput Screening for Foot and Mouth Disease Virus Antivirals; FMDV antiviral cell-based qHTS; Potency, µM (series often up to 57.9 µM), for inactives: at the highest dose activity change, negative = inhibition, usual class: inhibitors; hit rate 1.2% among 410,000; AID 1159524, 2015; calls by dose curve; tested in HEK293T cells; note: read-out not given here; potency is the fitted concentration of half-maximal effect; nearly all actives have a fitted effect of over 45% in size
Marburg entry inh: qHTS for inhibitors of binding or entry into cells for Marburg Virus | Potency, µM (highest dose often 37.8 µM), inactives show at the top dose activity change, negative = inhibition, actives largely listed as inhibitors | Marburg virus pseudotyped entry inhibition, cell reporter | hit rate 1.8% among 300,000; calls by dose curve; tested in HEK293 cells; note: potency is the fitted concentration of half-maximal effect
* hit, by the source's call; ! = a repeat was not active; [ ] = remark or other dose. % is set by controls: 0 for no effect and ±100 for the full control effect.

CC(C)=CCCC(C)=CCN1C(=O)[C@@]2(CC(C)=C[C@@H](COCc3ccccc3)O2)c2ccccc21 was read as Marburg entry inh 6.4%[14.2 µM].
For COc1ccc(C(c2nnnn2C2CCCCC2)N2CCN(C/C=C/c3ccccc3)CC2)cc1 (stereo not given) the results were HCMV antiviral 14.8 and FMDV inh 8.4%.
`Fc1ccccc1NC(=S)NCCc1ccccc1` gave Lassa entry inh 11.7%, HCMV antiviral -19.4, FMDV inh 19.9% and Marburg entry inh inconclusive.
Screening COc1ccc(-n2ccnc2SCC(=O)Nc2ccc3c(c2)OCO3)cc1 returned Lassa entry inh 22.6%[46.1 µM], HCMV antiviral -74.4* and FMDV inh -22.4%.
`CC1(C(=O)NS(=O)(=O)c2cccs2)CCN1C(=O)CC(c1ccccc1)c1ccccc1` (stereo not given) gave HCMV antiviral 7.0.
For CCOC(=O)C1=CCC(c2ccccc2)N(S(=O)(=O)c2ccccc2C)C1 (stereo not given) the results were HCMV antiviral -20.6 and FMDV inh 6.0%.
Screening Cc1ccc(OCCN2CCN(c3ncnc4sc(C)c(C)c34)CC2)cc1 returned Lassa entry inh inconclusive, HCMV antiviral -98.8*, FMDV inh inconclusive and Marburg entry inh inconclusive.
For CC(=O)c1ccc(NC(=O)CCc2c(C)nn(-c3ccc(N4CCCCC4)nn3)c2C)cc1 the results were Lassa entry inh 10.5%[46.1 µM], HCMV antiviral -1.6 and FMDV inh 18.8%.
For CN(CC(=O)N1CCCCCC1)S(=O)(=O)c1cccc2cccnc12 the results were HCMV antiviral -0.6 and FMDV inh -0.3%.
COC(=O)[C@@H]1C[C@H](NC(=O)c2cc(C(F)(F)F)ccc2Cl)CN1Cc1cccc(O)c1 was read as FMDV inh -11.4%.
`C=Cn1ccnc1P(=S)(c1ccccc1)c1nccn1C=C` gave Lassa entry inh 5.7%, HCMV antiviral -25.1, FMDV inh 1.6% and Marburg entry inh 0.6%[46.1 µM].
CCOC(=O)C1=C[C@@H](CC)N(S(=O)(=O)c2ccc([N+](=O)[O-])cc2)[C@H]1c1ccccc1 was read as HCMV antiviral -39.0 and FMDV inh inconclusive.
CC(C)(C)NC(=O)C(=O)NC(=O)c1c(F)cccc1Cl was read as Lassa entry inh 2.4%[46.1 µM], HCMV antiviral -29.5, FMDV inh -1.4% and Marburg entry inh 2.7%[46.1 µM].
CCOC(=O)CCN1C(=O)[C@@H]2[C@H]3[C@H](O)[C@H](O)CC(=NO[C@@H]4O[C@H](COC(C)=O)[C@@H](OC(C)=O)[C@H](OC(C)=O)[C@@H]4OC(C)=O)[C@H]3CC[C@H]2C1=O was read as Marburg entry inh -5.6%[14.2 µM].
Screening CCC(OCC(O)CN1CCN(CCN2C(=O)c3cccc4cccc(c34)C2=O)CC1)c1ccccc1 (stereo not given) returned Lassa entry inh inconclusive, HCMV antiviral inconclusive, FMDV inh 28.2µM* and Marburg entry inh inconclusive.
For Cc1ccc2nc(SCC(=O)NCC3Cc4cccc(-c5nc(C)cnc5C)c4O3)[nH]c2c1 (stereo not given) the results were FMDV inh 9.8%.
`Cc1sc2ncnc(N3CCOCC3)c2c1C` gave Lassa entry inh 2.3%, HCMV antiviral -66.0*, FMDV inh inconclusive and Marburg entry inh 6.6%.
For CCOc1ccc(NC(=O)CSc2nc3ccsc3c(=O)n2CC)cc1 the results were Lassa entry inh -1.5%[46.1 µM], HCMV antiviral inconclusive and FMDV inh -17.7%.
`Nc1[nH]c(C(=O)c2ccc(Br)cc2)c(-c2ccc(F)cc2)c1C(=O)NCCc1c[nH]c2ccccc12` gave HCMV antiviral -28.7.
Screening Cc1nn(CC(=O)Nc2ccc(OC(F)(F)F)cc2)c(=O)c2c(C)n(-c3ccc(Cl)cc3)nc12 returned Lassa entry inh -1.9%[46.1 µM], HCMV antiviral 9.2 and FMDV inh -10.9%.
For O=C(O)c1cccc(N/N=C/c2ccc(-c3ccccc3)cc2)c1 the results were Lassa entry inh 8.91µM*, HCMV antiviral 109.3, FMDV inh 14.1µM* and Marburg entry inh inconclusive.
Screening O=[N+]([O-])c1cccc(NC(=S)NCCc2ccccc2)c1 returned Lassa entry inh -5.1%, HCMV antiviral -95.4*, FMDV inh inconclusive and Marburg entry inh inconclusive.
Screening Ic1ccccc1CNC1C2CCN(CC2)C1C(c1ccccc1)c1ccccc1 (stereo not given) returned Lassa entry inh 6.51µM* and Marburg entry inh 4.61µM*.
`O=C1CCN(Cc2cccn2-c2ccccn2)CCN1Cc1ccccc1C(F)(F)F` gave FMDV inh 0.0%.
For COc1ccc(-c2ccc3c(c2)CN(c2cccc(Cl)c2)Cc2cnnn2-3)cc1 the results were HCMV antiviral -102.1* and FMDV inh -16.8%.
For COc1ccc(N2CCN([C@H]3CC(=O)NC3=O)CC2)cc1 the results were Marburg entry inh -7.0%.
For CCOC(=O)c1ccc(NC(=O)CN(c2ccc(C)cc2)S(=O)(=O)c2c(C)noc2C)cc1 the results were Lassa entry inh inconclusive, HCMV antiviral 0.5, FMDV inh -22.2% and Marburg entry inh 11.2µM*.
`CC(C)(C)c1cc(/C=C2\NC(=O)NC2=O)cc(C(C)(C)C)c1O` gave HCMV antiviral -82.8* and FMDV inh -9.1%.
Screening CCN1C(=O)c2ccccc2Sc2ccc(NC(=O)Nc3cc(C)cc(C)c3)cc21 returned Lassa entry inh 0.1%[46.1 µM], HCMV antiviral -99.5*, FMDV inh inconclusive and Marburg entry inh 4.7%[46.1 µM].
For C=CCc1ccccc1OCC(O)CN1CCN(CCN2C(=O)c3cccc4cccc(c34)C2=O)CC1 (stereo not given) the results were Lassa entry inh inconclusive, HCMV antiviral -38.3, FMDV inh 28.2µM* and Marburg entry inh 11.2µM*.
Fc1ccc(F)c(NC(=S)NCCc2ccccc2)c1 was read as Lassa entry inh inconclusive, HCMV antiviral -66.1*, FMDV inh 18.7% and Marburg entry inh inconclusive.
Screening O=C(N1CCC[C@@H]1c1noc2ccccc12)C(F)(F)F returned HCMV antiviral -9.1.
Screening O=S(=O)(c1ccccc1)N1CCN(c2nc(-c3cccs3)nc3ccccc23)CC1 returned Lassa entry inh -3.3% and Marburg entry inh -0.8%.
Screening CCOC(=O)C1=CCN(S(=O)(=O)c2ccc(C)cc2)[C@H]1c1ccccc1Cl returned HCMV antiviral -38.4 and FMDV inh -27.3%.
`CC(=O)c1ccc(OCC(O)CN2CCN(CCN3C(=O)c4cccc5cccc(c45)C3=O)CC2)cc1` (stereo not given) gave Lassa entry inh inconclusive, HCMV antiviral -84.3*, FMDV inh inconclusive and Marburg entry inh inconclusive.
